High-throughput results (PubChem)
Shown are actives, neighbours in structure and some others; about 3.5% of the full set was active somewhere.
MITF inh: blocks human microphthalmia-associated transcription factor | actives 0.91% (n = 650,000) | AlphaScreen MITF homodimerization, bead proximity signal | inhibition, % at 2.6 µM; in the data active means inhibition above about 50%;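 further: 0% = vehicle wells with protein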
TEAD-YAP inh: TEAD-YAP interaction inhibition | HEK-TIYL cells, TEAD-Gal4/YAP UAS-luciferase luminescence | inhibition, % at 9.12 µM | actives 1.4% (n = 640,000) | AID 1259422; in the data active means inhibition above about 32%;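 further: 0% = median of test compound wells and 100% = reference inhibitor wells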
FBW7 activator: activators of human E3 ligase FBW7 | normalized activity (activation), % at 26.1 µM | AlphaScreen FBW7–phospho-cyclin E peptide binding, activator screen | actives 0.13% (n = 650,000) | AID 1259310; in the data active means normalized activity above about 1.9%;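 further: purified mutant Fbw7 with reduced substrate affinity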
GPR151 activ: human GPR151 activation; PathHunter beta-arrestin GPR151 cells, luminescence; activation, % at 11.2 µM; actives 1% (n = 650,000); Q8TDV0; in the data active means activation above about 4.9%;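 further: 0% = median of compound wells and 100% = cells with positive control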
Target sequence (Q8TDV0 whole entry, looked up): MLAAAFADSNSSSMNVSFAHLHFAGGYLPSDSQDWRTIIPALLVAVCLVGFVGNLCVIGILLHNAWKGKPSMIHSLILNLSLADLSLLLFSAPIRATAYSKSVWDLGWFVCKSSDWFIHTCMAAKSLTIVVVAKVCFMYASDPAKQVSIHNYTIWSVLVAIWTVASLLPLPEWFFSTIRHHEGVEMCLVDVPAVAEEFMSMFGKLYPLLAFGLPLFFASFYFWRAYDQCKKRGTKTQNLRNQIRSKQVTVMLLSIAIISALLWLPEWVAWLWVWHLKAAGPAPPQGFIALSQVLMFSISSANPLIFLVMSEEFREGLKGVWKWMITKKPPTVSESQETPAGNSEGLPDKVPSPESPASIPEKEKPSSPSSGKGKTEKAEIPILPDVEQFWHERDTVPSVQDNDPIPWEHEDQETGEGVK
MITF inh conf: human MITF inhibition, confirmation. shares compounds with MITF inh. AlphaScreen MITF homodimerization, biotin/His-MITF beads. inhibition, % at 2.6 µM. actives 16% (n = 4,700);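 active means inhibition above a cutoff derived from the DMSO control wells, cut at about 28% in these data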;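 further: 0% = MITF dimer wells with DMSO only; inhibitors lower the bead chemiluminescence by keeping MITF from dimerizing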
AS interf DR: optically interferes with AlphaScreen signal in dose response; actives 6% (n = 480); IC50, µM; AlphaScreen optical interference counterscreen, cell-free; shares compounds with MITF inh; call rule not given here
AS interf ctr: counter-screen: compounds optically interfering with AlphaScreen; shares compounds with MITF inh; inhibition, % at 2.6 µM; LysRS AlphaScreen counterscreen, signal interference, triplicate; actives 7.6% (n = 4,700); AID 1259376;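 active means inhibition above a cutoff derived from the DMSO control wells, cut at about 30% in these data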
Starred values were filed as active, the others as inactive; nt = no result given; ! = a repeat was not active.

SMILES	MITF inh	TEAD-YAP inh	FBW7 activator	GPR151 activ	MITF inh conf	AS interf ctr	others
O=C(Nc1cccc(-n2cnnn2)c1)C1CCCN(Cc2ccccc2)C1 (stereo unspecified)	-4	2	0	-1	nt	nt
Cc1sc2ncnc(N3CCN(c4ccccc4O)CC3)c2c1C	9	8	0	0	nt	nt
c1cncc(CNc2nc(Nc3ccc(N4CCOCC4)cc3)c3ncn(C4CCCCC4)c3n2)c1	51*	-13	0	-1	84*	-13
Cc1cc(C)c(C)c(C(=O)COC(=O)CN2C(=O)c3ccccc3C2=O)c1C	10	5	0	0	nt	nt
COc1cc(/C=N/N=C2/NC(=O)CS2)ccc1OC(=O)c1cccc(C)c1	-11	-26	0	-1	nt	nt
CC(=O)N1CCc2cc(S(=O)(=O)N3CCN(c4cccc(C)c4)C(C)C3)ccc21 (stereo unspecified)	-2	9	0	2	nt	nt
Cc1cccc(Cl)c1OCCOCCNCCO	73*	0	0	0	-4	-8
Cc1cc(=O)n(C)c(=O)n1CCCCCCNCc1ccccc1	77*	4	0	0	-8	-6
COc1cc(OC)c(OC)cc1CN1CCN(C(=O)c2cccnc2)CC1	68*	-12	0	-1	4	4
C=CCOc1c(Cl)cc(/C=C2\C(=O)NC(=O)N(c3ccc(O)cc3)C2=O)cc1OC	-4	-2	0	1	nt	nt
COc1ccc(-c2nnc(SCC(=O)c3ccccc3F)o2)cc1	13	-21	0	-1	nt	nt
Cc1ccc2oc(-c3cccc(N)c3)nc2c1	4	-6	0	-9	nt	nt
O=S(=O)(NCc1ccco1)c1cccc2c(S(=O)(=O)NCc3ccco3)cccc12	11	-1	0	0	nt	nt
O=C(c1cnccn1)N1CCC(CO)(Cc2ccccc2C(F)(F)F)CC1	-7	12	0	1	nt	nt
CC(Nc1ccccc1)C(=O)N1CCc2ccccc21 (stereo unspecified)	9	-24	0	-1	nt	nt
CC1CCCC(N2CCN(C(=O)c3cccs3)CC2)C1 (stereo unspecified)	53*	3	1	0	-6	-2
COc1ccc(CNC(=O)c2c(O)c3c([nH]c2=O)CCCC3)cc1	51*	-4	1	-1	7	15
COc1ccc(C(=O)Nn2c(C)nc3ccccc3c2=O)cc1	2	6	0	-1	nt	nt
O=C(NCCOc1cc(N2CCCC2)ncn1)c1ccc(=O)[nH]c1	-1	-12	0	0	nt	nt
CCN1CCN(CCOCCOc2ccc(I)cc2)CC1	81*	9	1	1	5	15
Cc1ccccc1C(OCC(O)CNCc1ccccn1)c1ccccc1 (stereo unspecified)	51*	-7	-1	2	13	33*
Nc1c(C(=O)N2CCOCC2)sc2nc3c(cc12)CCCC3	15	31	1	-6	nt	nt
CCCCN(Cc1ccco1)C(=O)C(=O)Nc1ccc2nc3n(c(=O)c2c1)CCCCC3	76*	-2	1	-1	8	21
CCc1c(C)sc(NC(=O)c2cc3ccccc3oc2=O)c1C(N)=O	9	-12	0	-1	nt	nt
CC1CN(C(=O)N2CCC(C(=O)O)CC2)c2ccccc2S1 (stereo unspecified)	1	-13	0	-1	nt	nt
SMILES	MITF inh	TEAD-YAP inh	FBW7 activator	GPR151 activ	MITF inh conf	AS interf ctr	others
O=C(O)C1=CC(=C(c2ccc(O)c(C(=O)O)c2)c2ccc(O)c(C(=O)O)c2)C=CC1=O	64*	-8	-1	2	83*	50*
CCOC(=O)c1ccc(-n2c(=S)sc3c2nc(SCC(=O)NCc2ccccc2)n2c4ccccc4nc32)cc1	60*	7	0	0	-4	-8
c1ccc(CN2CCC(NCc3ccncc3)CC2)cc1	63*	-1	0	-1	8	13
O=C(NCCN1CCOCC1)c1cccc(-c2ccc(N3CCOCC3)nc2)n1	-7	-1	0	2	nt	nt
Clc1cc(Br)ccc1OCCn1ccnc1	54*	-14	0	-1	0	5
Cc1ccc(OCCOCCN2CCN(C)CC2)c(C(C)(C)C)c1	56*	8	0	0	6	17
C=CCc1ccccc1OCCOCCN1CCOCC1	72*	-2	0	3	11	17
CCOC(=O)C1=C(c2ccccc2)NC(SC)=C(C#N)C1c1cccnc1 (stereo unspecified)	1	8	0	1	nt	nt
C=CCc1cc(Cl)ccc1OCCNCCO	52*	14	0	-1	5	-9
COc1ccc(NC(=O)NC2(C(=O)NCc3ccncc3)CCCCC2)cc1	-14	6	0	1	nt	nt
CN(C)c1ccc(C(=O)Nc2nc(-c3cccs3)cs2)cc1	-8	-53	0	2	nt	nt
Cc1ccc2c(C)nc(N3CCC(C(=O)N4CCCCC4C)CC3)nc2c1 (stereo unspecified)	-5	-3	0	-2	nt	nt
Cn1ncc2c(NCCN3CCOCC3)ncnc21	11	1	0	0	nt	nt
Cc1ccc(NCc2ccc(O)c3ncccc23)cc1	53*	2	-2	-1	105*	100*
CN(C(=O)Cn1c(-c2nonc2N)nc2ccccc21)c1ccccc1	0	0	0	0	nt	nt
CCOC(=O)C1CCN(C(=O)/C=C/c2ccc([N+](=O)[O-])cc2)CC1	14	-13	0	0	nt	nt
c1ccc(C(NCc2cccnc2)c2ccccc2)cc1	86*	1	0	0	11	14
O=C(Nc1nnc(S(=O)(=O)N2CCc3ccccc32)s1)c1ccco1	1	2	0	2	nt	nt
COc1ccc(CN2CCN(Cc3c[nH]c4ccccc34)CC2)c(OC)c1	58*	6	0	0	9	9
CN(C)CCS(=O)c1cc(-c2cn[nH]c2)ccc1NC(=O)[C@H]1Cc2cc(F)ccc2CN1 (stereo partly specified)	56*!	1	0	0	72*	4	AS interf DR=>6.5
COc1ccc(C(=O)Nc2ccc3sc(C)nc3c2)cc1	9	-23	0	-1	nt	nt
COc1ccc(CN2CCN(Cc3ccccc3[N+](=O)[O-])CC2)c(OC)c1	52*	-4	0	-1	5	12
CCc1ccc(OCCCCCn2ccnc2)cc1	53*	6	0	0	-5	-2
C=CCc1ccc(OCCOCCNC(C)CC)c(OC)c1 (stereo unspecified)	77*	5	0	-1	8	7
Cc1cc(C)nc(NC(c2ccco2)c2ccc3cccnc3c2O)n1 (stereo unspecified)	11	-32	0	-1	nt	nt
c1ccc(-c2nc(NCCCN3CCOCC3)cc(-c3ccncc3)n2)cc1	5	10	0	-2	nt	nt
O=C(c1cccs1)N1CCC(N2CCCCCC2)CC1	55*	9	1	-2	-7	-7
Cc1nnc(SCC(=O)Nc2ccc(Cl)cc2C)s1	-5	2	1	1	nt	nt
